Only some compounds are listed: those with a hit (about 5.7% of all), similar ones and a draw of the others.
Hsp90 block – displaces geldanamycin probe from tumor Hsp90 | NCI-N417 lysate Hsp90, Cy3B-geldanamycin FP displacement | P07900 | actives 0.35% (n = 64,000) | inhibition, % at 30 µM;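 active = inhibition above 50%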;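 note: 0% = tracer plus lysate wells and 100% = tracer alone without lysate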
NADH coupling – inhibitors of enzymes used to reach an NAD/NADH endpoint | IC50, µM (doses to about 10 µM), for inactives: at the highest dose inhibition | AID 774 | actives 0.02% (n = 65,000) | coupled PK/LDH NADH assays, four targets;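 active = single-dose screening hits from any of four coupled enzyme assays that gave an IC50 when retested across doses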;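 note: the DPM-DC format reads NADH fluorescence rather than 340 nm absorbance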
Fluor 339 460 – intrinsic fluorescence of library compounds, ex339/em460 – biochemical, MLSMR library, data from DPM-DC assay, artefact control, profiling panel | fluorescence fold increase at 10 µM | actives 5.5% (n = 65,000) | AID 709 | compound autofluorescence, ex339/em460 nm, NADH buffer; hits give high values; 1 = no-compound wells, NADH background;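 active = at 10 µM, mean starting fluorescence two-fold or more over control wells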;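 note: signal is the first read of a kinetic run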
Cdc25B block – inhibitors of human Cdc25B phosphatase. P30305. recombinant Cdc25B, OMFP fluorescence Ex485/Em525. inhibition, %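 (compounds tested at 10 µM final in the well)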. actives 0.1% (n = 65,000); in the data active = inhibition above about 50%
Target sequence (P30305 whole entry, looked up): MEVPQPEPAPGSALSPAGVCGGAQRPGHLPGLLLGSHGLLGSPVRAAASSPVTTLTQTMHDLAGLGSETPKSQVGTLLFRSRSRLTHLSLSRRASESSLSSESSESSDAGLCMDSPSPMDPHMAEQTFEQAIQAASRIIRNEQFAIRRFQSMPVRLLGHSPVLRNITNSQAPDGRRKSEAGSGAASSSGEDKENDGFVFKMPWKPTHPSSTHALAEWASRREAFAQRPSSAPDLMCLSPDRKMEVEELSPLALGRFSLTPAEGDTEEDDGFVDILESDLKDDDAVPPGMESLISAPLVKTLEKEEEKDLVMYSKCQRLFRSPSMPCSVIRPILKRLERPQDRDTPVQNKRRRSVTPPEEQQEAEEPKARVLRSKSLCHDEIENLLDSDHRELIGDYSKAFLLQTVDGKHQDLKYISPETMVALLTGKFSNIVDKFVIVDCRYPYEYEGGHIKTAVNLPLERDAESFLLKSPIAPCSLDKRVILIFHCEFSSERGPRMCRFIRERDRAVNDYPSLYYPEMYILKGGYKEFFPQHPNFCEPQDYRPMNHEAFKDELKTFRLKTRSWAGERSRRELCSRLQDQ
MKP-1 inh – blocks human MKP-1 phosphatase activity. recombinant MKP-1, OMFP hydrolysis fluorescence. inhibition, %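 (compounds tested at a single concentration somewhere between 10 and 100 µM)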. actives 0.15% (n = 65,000);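 active = inhibition above about 50%, limit read from the data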;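 note: 0% = DMSO max control wells and 100% = wells with enzyme stopped by NaOH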
Abs 340nm – absorbance at 340 nm; compound absorbance at 340 nm, fold over control; fold change at 10 µM; 65,000 tested, under 10 active; AID 708;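 active = at 10 µM dose, initial 340 nm absorbance at least 2 fold that of control wells; inactive = change under 2 fold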;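 note: initial absorbance extrapolated from kinetic A340 decline of NADH oxidation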
* = called active by the depositor.

How did CCOC(=O)c1[nH]c2ccc(OC)cc2c1NC(=O)OC do in these assays?
Hsp90 block: 1.4; NADH coupling: 11.0%; Fluor 339 460: 3.63*; Cdc25B block: -6.8; MKP-1 inh: 13.9; Abs 340nm: 1.07

Results for CC(=O)CCc1c(C)[nH]c2ccccc2c1=O ?
Hsp90 block: 81.9*; NADH coupling: 2.0%; Fluor 339 460: 1.05; Cdc25B block: -5.2; MKP-1 inh: 6.8; Abs 340nm: 1.02

What do the screens show for `O=C(c1ccco1)N1CCN(S(=O)(=O)Cc2ccc(Cl)cc2)CC1`?
Hsp90 block: -2.2; NADH coupling: 5.0%; Fluor 339 460: 1.13; Cdc25B block: -12.3; MKP-1 inh: 1.8; Abs 340nm: 1.04

Results for O=C(c1cnn2c(C(F)(F)F)cc(-c3ccccc3)nc12)N1CCOCC1 ?
Hsp90 block: -2.0; NADH coupling: 10.0%; Fluor 339 460: 1.29; Cdc25B block: -18.8; MKP-1 inh: 6.8; Abs 340nm: 1.07

What do the screens show for `c1cncc(-c2nnc(C3CCCCC3)o2)c1`?
Hsp90 block: 1.8; NADH coupling: 3.0%; Fluor 339 460: 1.16; Cdc25B block: -2.6; MKP-1 inh: 14.3; Abs 340nm: 1

What do the screens show for `COc1ccc(-c2nc3nc(C)cc(C)n3n2)cc1`?
Hsp90 block: -7.7; NADH coupling: 5.0%; Fluor 339 460: 3.74*; Cdc25B block: 1.4; MKP-1 inh: -10.2; Abs 340nm: 1.04

Results for CSc1ccccc1N=Cc1nc(-c2ccccc2)oc1O ?
Hsp90 block: -0.9; NADH coupling: 0.0%; Fluor 339 460: 1.1; Cdc25B block: -24.3; MKP-1 inh: 2.2; Abs 340nm: 1.05

Results for CSc1nc(NCc2ccco2)c2c3c(sc2n1)CN(C)CC3 ?
NADH coupling: 7.0%; Fluor 339 460: 1.83; Cdc25B block: 3.3; MKP-1 inh: 11.7; Abs 340nm: 1.07

What do the screens show for `Cc1cccc2cc(CN(CCN3CCOCC3)C(=O)NCc3ccccc3)c(=O)[nH]c12`?
Hsp90 block: -2.7; NADH coupling: 8.0%; Fluor 339 460: 1.33; Cdc25B block: -1.1; MKP-1 inh: -30.5; Abs 340nm: 1.01

Results for CC1=C(C(=O)Nc2ccccc2C)C(c2ccc(C)o2)C2=C(CCCC2=O)N1 (configuration not stated) ?
Hsp90 block: -2.8; NADH coupling: 9.0%; Fluor 339 460: 1.34; Cdc25B block: 9.3; MKP-1 inh: 7.1; Abs 340nm: 1.07

How did O=C(O)c1c[nH]c2ccc(S(=O)(=O)N3CCOCC3)cc12 do in these assays?
Hsp90 block: -9.4; NADH coupling: 6.0%; Fluor 339 460: 1.04; Cdc25B block: -33.5; MKP-1 inh: -14.4; Abs 340nm: 1.01

Results for COc1ccc2[nH]c(=O)c(CN(C(=O)COc3ccccc3)C(C)C)cc2c1 ?
Hsp90 block: -0.2; NADH coupling: 4.0%; Fluor 339 460: 2.65*; Cdc25B block: 5.1; MKP-1 inh: 19.6; Abs 340nm: 1.13

Results for COc1ccc(-c2cc(C(F)F)n3ncc(C(=O)NCC4CCCO4)c3n2)cc1 (configuration not stated) ?
Hsp90 block: 4.0; NADH coupling: 4.0%; Fluor 339 460: 2.99*; Cdc25B block: -3.6; MKP-1 inh: 8.7; Abs 340nm: 1.01

What do the screens show for `c1cncc(-c2nc(-c3ccc4c(c3)OCO4)cs2)c1`?
Hsp90 block: -0.2; NADH coupling: 3.0%; Fluor 339 460: 1.06; Cdc25B block: -13.7; MKP-1 inh: -20.8; Abs 340nm: 1.07

What do the screens show for `COc1cc2c(cc1OC)-c1cc(NC3CC3)nc(=O)n1CC2`?
Hsp90 block: -1.9; NADH coupling: 8.0%; Fluor 339 460: 1.72; Cdc25B block: -4.5; MKP-1 inh: -14.7; Abs 340nm: 1.14

What do the screens show for `O=C1c2ccccc2C(Nc2cccnc2)N1Cc1ccc2c(c1)OCO2` (configuration not stated)?
Hsp90 block: 2.0; NADH coupling: 1.0%; Fluor 339 460: 1.13; Cdc25B block: 3.8; MKP-1 inh: 8.7; Abs 340nm: 1.04

How did CCOC(=O)c1c(C)nc2ncccn12 do in these assays?
Hsp90 block: 1.2; NADH coupling: 6.0%; Fluor 339 460: 2.11*; Cdc25B block: -0.6; MKP-1 inh: 7.2; Abs 340nm: 1.03

Results for COc1cc(NCCCC(C)=NO)c2ncccc2c1 ?
Hsp90 block: -5.6

How did Cc1cccc(N2CCN(C(=O)CCn3c(=O)[nH]c4ccccc4c3=O)CC2)c1C do in these assays?
Hsp90 block: -0.7; NADH coupling: 5.0%; Fluor 339 460: 1.08; Cdc25B block: -25.4; MKP-1 inh: 19.4; Abs 340nm: 0.99

How did Cc1ccccc1N1C(=O)N(c2cccc(C(F)(F)F)c2)C2CS(=O)(=O)CC21 (configuration not stated) do in these assays?
Hsp90 block: 0.1; NADH coupling: 4.0%; Fluor 339 460: 1.07; Cdc25B block: 3.4; MKP-1 inh: 13.4; Abs 340nm: 0.98

What do the screens show for `O=C(c1coc2ccc(O)c(CN3CCOCC3)c12)C1CC1`?
Hsp90 block: 0.2; NADH coupling: 9.0%; Fluor 339 460: 1.09; Cdc25B block: 1.4; MKP-1 inh: 7.0; Abs 340nm: 1.01

How did CC(=O)N1CCN(c2nc(CC(C)C)c3c(c2C#N)CCC3)CC1 do in these assays?
Hsp90 block: -3.2; NADH coupling: 6.0%; Fluor 339 460: 2.3*; Cdc25B block: 27.3; MKP-1 inh: -12.3; Abs 340nm: 1.03

Results for CCC(=O)Oc1ccc2c(C)cc(=O)oc2c1C ?
Hsp90 block: -5.2; NADH coupling: 5.0%; Fluor 339 460: 2.13*; Cdc25B block: -2.4; MKP-1 inh: 2.6; Abs 340nm: 0.98

How did CCOC(=O)N1CCN(Cc2nc(-c3ccc(C)cc3)no2)CC1 do in these assays?
Hsp90 block: -7.5; NADH coupling: 4.0%; Fluor 339 460: 1.01; Cdc25B block: -3.2; MKP-1 inh: 21.2; Abs 340nm: 1.03

What do the screens show for `CCN(CC)CCCNC(=O)c1cn(CCOC)c(=O)c2c1c1ccccc1n2C`?
Hsp90 block: -1.6; NADH coupling: 8.0%; Fluor 339 460: 4.43*; Cdc25B block: -12.7; MKP-1 inh: 3.2; Abs 340nm: 1.04

Results for CCOC(=O)c1c(NC(=O)c2ccoc2C)sc2c1CCC2 ?
Hsp90 block: -3.3; NADH coupling: 6.0%; Fluor 339 460: 2.24*; Cdc25B block: 3.1; MKP-1 inh: 6.9; Abs 340nm: 1.01

How did COc1ccc(OC)c(C2=Nn3c(nnc3-c3cccc(OC(C)C)c3)SC2)c1 do in these assays?
Hsp90 block: -0.6; NADH coupling: 13.0%; Fluor 339 460: 1.16; Cdc25B block: -8.9; MKP-1 inh: -4.4; Abs 340nm: 1.04

Results for Fc1cc2nc(-c3ccncc3)[nH]c2cc1F ?
NADH coupling: 2.0%; Fluor 339 460: 2.17*; Cdc25B block: -6.5; MKP-1 inh: 5.8; Abs 340nm: 1.07

Results for CCCc1c(CC)c(=N)c2ccccc2n1C ?
Hsp90 block: -3.0; NADH coupling: 6.0%; Fluor 339 460: 3.45*; Cdc25B block: 11.4; MKP-1 inh: 1.3; Abs 340nm: 1.12

What do the screens show for `COCCn1cc(C(=O)NCCCN2CCC(C)CC2)c2c3ccccc3n(C)c2c1=O`?
Hsp90 block: -5.4; NADH coupling: 8.0%; Fluor 339 460: 2.5*; Cdc25B block: -8.8; MKP-1 inh: 18.6; Abs 340nm: 1.01

Screening data (PubChem)
